Laboratory results taken from PubChem BioAssay (EPA / NIEHS).
“And” between values parts separate entries of the source, which are not always exact repeats. Equal entries are not always repeated. Where a structure was tested more than once in an assay, its records may differ in their call. The source made the active and inactive calls. Rule for the calls: active = hit-call score of the fitted dose curve at least 0.9, where 1 is the maximum; inactive = score below 0.9.

Columns and labels:
[1] = ATG_M_32_CIS: Attagene CIS-FACTORIAL HepG2 Assay for M32 Transcription Factor (Internal Marker) (AID 2282949); settings: HepG2 Attagene cis-factorial M32 reporter, mRNA; actives raise or lower the signal;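 note: background control marker of the multiplexed CIS panel rather than a real target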
Outline: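 Using DMSO as baseline, bidirectional curve fits were applied to reporter mRNA signals. These came from transiently transfected HepG2 cells exposed for 24 h, with RNA analysed by RT-PCR, FAM primer extension, HpaI digestion and CE.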

[2] = target: Hepatocyte nuclear factor 6 (Homo sapiens) (UniProt Q9UBC0); test: ATG_HNF6_CIS: Attagene CIS-FACTORIAL HepG2 Assay for human Hepatocyte Nuclear Factor 6 (HNF6) (AID 2282952); settings: HepG2 Attagene cis-factorial HNF6 reporter transcription; actives raise or lower the signal
Outline: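 Endogenous factor activity read in transiently transfected HepG2 via promoter-regulated reporter transcripts. RNA harvested 24 h post-dosing, reverse-transcribed, PCR-amplified, FAM-labelled, HpaI-digested and resolved by capillary electrophoresis; fitted in both directions against DMSO.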

[3] = ATG_MRE_CIS: Attagene CIS-FACTORIAL HepG2 Assay for human Metal Responsive Element (MRE) (AID 2282954); settings: HepG2 MRE cis-reporter transcription, Attagene multiplex; actives raise or lower the signal
Outline: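 Multiplexed cis-reporter assay in human HepG2 liver cells, 24 h incubation with test chemical. Reporter transcripts measured by RT-PCR and capillary electrophoresis; values from bidirectional curve fitting versus DMSO.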

[4] = ATG_PBREM_CIS: Attagene CIS-FACTORIAL HepG2 Assay for human Phenobarbital-responsive Enhancer Module (PBREM) (AID 2282955); settings: HepG2 PBREM cis-reporter, Attagene multiplexed transcription; actives raise or lower the signal
Outline: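 Fluorescence of labelled reporter cDNA fragments, resolved by capillary electrophoresis, gives mRNA induction in transfected HepG2 cells treated for 24 h; DMSO serves as negative control and baseline.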

[5] = ATG_PPRE_CIS: Attagene CIS-FACTORIAL HepG2 Assay for human Peroxisome Proliferator-activated Response Element (PPRE) (AID 2282958); settings: HepG2 PPRE cis-element reporter, Attagene transcription factor profiling; actives raise or lower the signal
Outline: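 Cells are first transfected transiently with the multiplexed reporter library, then dosed for 24 h. Total RNA is reverse-transcribed, amplified, fluorescently end-labeled and HpaI-cut before capillary electrophoresis; activity is fitted bidirectionally against DMSO controls.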

[6] = ATG_RORE_CIS: Attagene CIS-FACTORIAL HepG2 Assay for human RAR-related Orphan Receptor Element (RORE) (AID 2282959); settings: HepG2 Attagene cis-factorial RORE reporter, mRNA; actives raise or lower the signal
Outline: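 Cells were HepG2 carrying transfected cis-regulated reporter constructs, dosed for 24 hours. Total RNA was reverse-transcribed and reporter cDNA amplified, fluorescently labeled and sized by capillary electrophoresis. Activity was fitted bidirectionally relative to DMSO.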

[7] = ATG_Sox_CIS: Attagene CIS-FACTORIAL HepG2 Assay for human SRY-box transcription factor (SOX) (AID 2282960); settings: HepG2 Attagene cis-factorial SOX reporter, mRNA; actives raise or lower the signal
Outline: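 Transient MRTU transfection of HepG2; 24 h compound incubation; TriZol RNA, oligo(dT) RT, PCR, 6-FAM primer extension, HpaI cut, CE. Bidirectional fit, DMSO = baseline.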

[8] = target: Transcription factor Sp1 (Homo sapiens) (UniProt P08047); test: ATG_Sp1_CIS: Attagene CIS-FACTORIAL HepG2 Assay for human Specificity Protein 1 (Sp1) (AID 2282961); settings: HepG2 Sp1 cis-reporter transcription, actives raise or lower the signal
Outline: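 Endogenous Sp1 activity was gauged in human liver HepG2 cells bearing transfected reporter units under a cis-regulating promoter. After 24 h dosing, reporter mRNA was quantified by RT-PCR with capillary electrophoresis, and activity fitted bidirectionally versus DMSO.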

[9] = ATG_SREBP_CIS: Attagene CIS-FACTORIAL HepG2 Assay for human Sterol Regulatory Element Binding (SREBP) (AID 2282962); settings: HepG2 Attagene cis-factorial SREBP reporter, mRNA; actives raise or lower the signal
Outline: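 Endogenous SREBP activity read as cis-element-driven reporter transcript in transiently transfected HepG2, 24 h post-dosing; quantified via RT-PCR plus capillary electrophoresis of fluorescent fragments. Gain or loss of signal fitted relative to DMSO baseline.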

[10] = target: Signal transducer and activator of transcription 3 (Homo sapiens) (UniProt P40763); test: ATG_STAT3_CIS: Attagene CIS-FACTORIAL HepG2 Assay for human Signal Transducer and Activator of Transcription 3 (STAT3) (AID 2282963); settings: HepG2, Attagene cis-factorial STAT3 reporter transcription; actives raise or lower the signal
Outline: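 Cis-factorial format: endogenous transcription factors in HepG2 drive transfected reporter units. After 24 h treatment, reporter RNA was reverse-transcribed, amplified, FAM-labelled and HpaI-digested before CE analysis; activity scored in both directions against DMSO.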

[11] = ATG_TA_CIS: Attagene CIS-FACTORIAL HepG2 Assay for human TA Basal Promoter (AID 2282964); settings: HepG2 Attagene CIS-factorial TA basal promoter reporter; actives raise or lower the signal
Outline: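 Fluorescence from labelled RT-PCR reporter fragments, separated by capillary electrophoresis, gives the signal. Cells: HepG2 transiently carrying multiple reporter units, 24 h chemical dosing. Gain or loss relative to DMSO.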

[12] = ATG_TCF_b_cat_CIS: Attagene CIS-FACTORIAL HepG2 Assay for human T-Cell-Factor with beta-catenin (TCF/b-cat) (AID 2282965); settings: HepG2 TCF/beta-catenin cis-reporter transcription, actives raise or lower the signal
Outline: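 Endogenous TCF/LEF activity read as reporter transcript level via RT-PCR and capillary electrophoresis fluorescence in transfected HepG2, 24 h exposure; gain or loss of signal fitted against DMSO controls.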

[13] = ATG_TAL_CIS: Attagene CIS-FACTORIAL HepG2 Assay for human TAL Basal Promoter (AID 2282966); settings: HepG2 Attagene cis-factorial TAL promoter reporter; actives raise or lower the signal;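 note: background control endpoint measuring basal TAL promoter reporter mRNA not a specific factor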
Outline: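 Background-control endpoint: basal TAL promoter reporter transcripts in transiently transfected HepG2, measured 24 h after dosing. Read-out by RT-PCR with fluorescent primer extension and capillary electrophoresis; gain or loss of signal fitted relative to DMSO.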

[14] = ATG_TGFb_CIS: Attagene CIS-FACTORIAL HepG2 Assay for human Transforming Growth Factor (TGF) (AID 2282967); settings: HepG2 Attagene CIS TGFb reporter, mRNA transcription; actives raise or lower the signal
Outline: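 Bidirectional fitting relative to DMSO gave the endpoint. Underlying data: reporter mRNA from HepG2 cells carrying transiently transfected cis-regulated reporter constructs, harvested 24 h after dosing and analyzed by RT-PCR and capillary electrophoresis.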

[15] = ATG_VDRE_CIS: Attagene CIS-FACTORIAL HepG2 Assay for human Vitamin D Receptor Element (VDRE) (AID 2282968); settings: HepG2 VDRE cis-reporter transcription, actives raise or lower the signal
Outline: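 Measures endogenous factor activity through cis-element-driven reporter transcripts in transiently transfected HepG2. Cells are treated 24 h; reporter mRNA is quantified by RT-PCR and capillary electrophoresis; fitting is bidirectional.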

[16] = target: Hypoxia-inducible factor 1-alpha (Homo sapiens) (UniProt Q16665); test: ATG_HIF1a_CIS: Attagene CIS-FACTORIAL HepG2 Assay for human Hypoxia Inducible Factor 1 (HIF1A) (AID 2282951); settings: HepG2 Attagene cis-factorial HIF1a reporter transcription; actives raise or lower the signal
Outline: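 Measures endogenous transcription-factor activity through cis-regulated reporter mRNA in HepG2. Cells dosed 24 h; transcripts quantified by RT-PCR with 6-FAM-labelled products separated by capillary electrophoresis; DMSO serves as negative control.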

[17] = target: Heat shock factor protein 1 (Homo sapiens) (UniProt Q00613); test: ATG_HSE_CIS: Attagene CIS-FACTORIAL HepG2 Assay for human Heat Shock Transcription Factor 1 (HSE) (AID 2282953); settings: HepG2 HSE cis-reporter, Attagene RNA transcription; actives raise or lower the signal
Outline: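 Endogenous transcription factor activity captured via cis-promoter reporter units transfected into HepG2; treatment lasted 24 h. Fluorescence intensity of reporter fragments analysed with bidirectional curve fitting, DMSO baseline.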

[18] = target: Paired box protein Pax-6 (Homo sapiens) (UniProt P26367); test: ATG_Pax6_CIS: Attagene CIS-FACTORIAL HepG2 Assay for human Paired Box 6 (PAX6) (AID 2282956); settings: HepG2 CIS-FACTORIAL PAX6 reporter transcription, RNA readout; actives raise or lower the signal
Outline: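 Read-out is reporter transcript level, measured by RT-PCR with fluorescent primer extension and capillary electrophoresis after 24 h dosing of transfected HepG2 cells. Activity in either direction fitted relative to DMSO control.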

[19] = ATG_PXRE_CIS: Attagene CIS-FACTORIAL HepG2 Assay for human Pregnane X Receptor Element (PXRE) (AID 2282957); settings: HepG2 Attagene CIS-FACTORIAL PXRE reporter, mRNA; actives raise or lower the signal
Outline: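 Reporter transcripts under endogenous PXR-responsive cis-regulation quantified from total RNA of transfected HepG2 cells 24 h post-dosing, via RT-PCR with fluorescent primer extension and capillary electrophoresis. Gain or loss of signal fitted against DMSO baseline.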

Measured: AC50

Hepatocyte nuclear factor 6 (Homo sapiens), sequence (Q9UBC0 whole entry, looked up): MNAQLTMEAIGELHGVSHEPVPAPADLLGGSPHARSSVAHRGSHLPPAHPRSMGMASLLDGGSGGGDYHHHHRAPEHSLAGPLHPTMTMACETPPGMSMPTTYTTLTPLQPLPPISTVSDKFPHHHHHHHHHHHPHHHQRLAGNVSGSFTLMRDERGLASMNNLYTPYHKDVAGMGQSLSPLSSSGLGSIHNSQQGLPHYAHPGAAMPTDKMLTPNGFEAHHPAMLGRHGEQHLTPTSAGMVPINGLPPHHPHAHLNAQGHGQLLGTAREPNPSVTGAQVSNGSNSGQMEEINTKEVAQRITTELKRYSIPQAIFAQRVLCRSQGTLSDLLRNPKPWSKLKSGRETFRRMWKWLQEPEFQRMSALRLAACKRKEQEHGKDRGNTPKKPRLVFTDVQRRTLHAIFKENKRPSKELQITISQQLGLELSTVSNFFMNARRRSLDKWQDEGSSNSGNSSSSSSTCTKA
Transcription factor Sp1 (Homo sapiens), sequence (P08047 whole entry, looked up): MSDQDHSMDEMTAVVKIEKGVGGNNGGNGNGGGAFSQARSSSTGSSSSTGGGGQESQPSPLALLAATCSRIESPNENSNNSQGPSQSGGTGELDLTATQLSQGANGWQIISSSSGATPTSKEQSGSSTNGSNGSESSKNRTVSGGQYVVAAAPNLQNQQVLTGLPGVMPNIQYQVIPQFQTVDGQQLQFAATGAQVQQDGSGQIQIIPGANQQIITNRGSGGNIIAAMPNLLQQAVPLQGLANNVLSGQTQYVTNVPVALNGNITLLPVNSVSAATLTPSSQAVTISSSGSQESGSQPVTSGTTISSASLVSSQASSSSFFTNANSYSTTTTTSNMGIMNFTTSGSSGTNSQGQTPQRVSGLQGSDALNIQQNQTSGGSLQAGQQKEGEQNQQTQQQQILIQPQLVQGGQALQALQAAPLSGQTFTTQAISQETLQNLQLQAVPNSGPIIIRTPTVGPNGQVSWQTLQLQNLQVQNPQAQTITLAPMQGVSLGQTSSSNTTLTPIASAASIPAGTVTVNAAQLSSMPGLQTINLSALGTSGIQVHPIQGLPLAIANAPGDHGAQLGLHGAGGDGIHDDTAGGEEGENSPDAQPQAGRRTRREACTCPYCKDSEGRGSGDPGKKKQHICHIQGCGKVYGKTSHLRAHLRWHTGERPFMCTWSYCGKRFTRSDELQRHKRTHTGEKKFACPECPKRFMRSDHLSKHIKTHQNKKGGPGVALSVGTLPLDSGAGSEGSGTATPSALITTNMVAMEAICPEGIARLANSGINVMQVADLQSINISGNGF
Signal transducer and activator of transcription 3 (Homo sapiens), sequence (P40763 whole entry, looked up): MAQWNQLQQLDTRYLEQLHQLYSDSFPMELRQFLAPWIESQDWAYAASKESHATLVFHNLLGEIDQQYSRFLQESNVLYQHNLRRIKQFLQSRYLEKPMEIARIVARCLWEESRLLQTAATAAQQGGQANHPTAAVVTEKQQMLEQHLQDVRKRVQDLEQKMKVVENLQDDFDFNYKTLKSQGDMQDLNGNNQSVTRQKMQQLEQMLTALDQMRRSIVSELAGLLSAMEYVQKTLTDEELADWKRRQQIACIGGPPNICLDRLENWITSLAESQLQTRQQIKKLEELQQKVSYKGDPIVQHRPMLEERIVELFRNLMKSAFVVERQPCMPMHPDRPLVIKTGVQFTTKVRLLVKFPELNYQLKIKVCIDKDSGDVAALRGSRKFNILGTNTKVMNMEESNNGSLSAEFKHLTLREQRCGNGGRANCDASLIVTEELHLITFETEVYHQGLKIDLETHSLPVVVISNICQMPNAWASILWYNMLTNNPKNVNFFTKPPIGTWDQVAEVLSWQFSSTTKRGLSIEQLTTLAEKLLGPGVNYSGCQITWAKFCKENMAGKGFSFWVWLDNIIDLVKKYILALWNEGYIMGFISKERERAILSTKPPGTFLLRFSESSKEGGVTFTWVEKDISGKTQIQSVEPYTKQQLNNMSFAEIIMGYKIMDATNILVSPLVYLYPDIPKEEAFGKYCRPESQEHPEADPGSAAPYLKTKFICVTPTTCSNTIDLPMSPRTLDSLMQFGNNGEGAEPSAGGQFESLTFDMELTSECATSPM
Heat shock factor protein 1 (Homo sapiens), sequence (Q00613 whole entry, looked up, the tested form may be a part): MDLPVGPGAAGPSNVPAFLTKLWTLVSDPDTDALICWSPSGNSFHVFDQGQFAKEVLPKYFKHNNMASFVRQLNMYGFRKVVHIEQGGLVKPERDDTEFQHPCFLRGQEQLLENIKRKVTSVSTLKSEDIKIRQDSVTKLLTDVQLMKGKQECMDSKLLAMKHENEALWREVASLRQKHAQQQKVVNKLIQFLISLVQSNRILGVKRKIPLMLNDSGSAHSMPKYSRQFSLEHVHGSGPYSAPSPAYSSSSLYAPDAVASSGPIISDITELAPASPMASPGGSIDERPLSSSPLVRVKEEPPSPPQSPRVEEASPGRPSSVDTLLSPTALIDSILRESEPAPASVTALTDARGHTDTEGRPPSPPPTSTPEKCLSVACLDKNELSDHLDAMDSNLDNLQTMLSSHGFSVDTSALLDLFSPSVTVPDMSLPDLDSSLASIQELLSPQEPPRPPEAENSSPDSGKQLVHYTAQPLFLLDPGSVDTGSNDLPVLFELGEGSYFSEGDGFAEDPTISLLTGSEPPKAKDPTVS
Hypoxia-inducible factor 1-alpha (Homo sapiens), sequence (Q16665 whole entry, looked up): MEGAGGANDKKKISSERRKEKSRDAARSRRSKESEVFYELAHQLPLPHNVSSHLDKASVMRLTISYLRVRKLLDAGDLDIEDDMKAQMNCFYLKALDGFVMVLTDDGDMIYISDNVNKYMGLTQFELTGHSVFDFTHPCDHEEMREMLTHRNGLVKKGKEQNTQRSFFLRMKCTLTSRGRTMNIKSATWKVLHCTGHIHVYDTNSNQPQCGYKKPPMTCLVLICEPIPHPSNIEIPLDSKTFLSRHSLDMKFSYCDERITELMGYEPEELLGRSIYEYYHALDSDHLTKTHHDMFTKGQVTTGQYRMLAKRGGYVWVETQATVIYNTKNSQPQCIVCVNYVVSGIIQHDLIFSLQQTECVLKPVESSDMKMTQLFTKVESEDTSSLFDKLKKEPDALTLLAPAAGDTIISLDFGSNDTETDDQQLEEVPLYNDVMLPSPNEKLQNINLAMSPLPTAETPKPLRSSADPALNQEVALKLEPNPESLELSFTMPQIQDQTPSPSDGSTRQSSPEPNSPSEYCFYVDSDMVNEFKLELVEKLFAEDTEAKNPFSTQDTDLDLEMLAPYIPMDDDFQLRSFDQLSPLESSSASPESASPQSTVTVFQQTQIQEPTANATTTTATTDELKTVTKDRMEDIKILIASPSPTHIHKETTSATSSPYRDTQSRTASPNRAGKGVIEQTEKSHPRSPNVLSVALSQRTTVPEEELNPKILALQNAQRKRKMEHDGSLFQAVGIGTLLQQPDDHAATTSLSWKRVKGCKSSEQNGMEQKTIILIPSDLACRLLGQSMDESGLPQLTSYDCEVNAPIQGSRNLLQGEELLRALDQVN
Paired box protein Pax-6 (Homo sapiens), sequence (P26367 whole entry, looked up): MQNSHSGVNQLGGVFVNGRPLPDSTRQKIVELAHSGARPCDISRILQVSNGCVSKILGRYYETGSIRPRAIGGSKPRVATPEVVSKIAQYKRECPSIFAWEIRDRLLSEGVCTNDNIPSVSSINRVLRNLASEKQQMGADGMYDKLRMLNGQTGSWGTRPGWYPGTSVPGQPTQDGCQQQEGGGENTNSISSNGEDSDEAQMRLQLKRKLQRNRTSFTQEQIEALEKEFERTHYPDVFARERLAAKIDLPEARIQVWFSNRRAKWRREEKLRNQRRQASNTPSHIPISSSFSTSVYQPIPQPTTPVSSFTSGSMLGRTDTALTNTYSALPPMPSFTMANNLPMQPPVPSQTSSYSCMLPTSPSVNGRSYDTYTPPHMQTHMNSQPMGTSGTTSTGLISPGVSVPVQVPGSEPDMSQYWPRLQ

O=c1oc2ccccc2c(O)c1C(CC(O)c1ccc(-c2ccc(Br)cc2)cc1)c1ccccc1 (configuration not stated)
inactive: [1] | [2] | [4] | [6] | [7] | [8] | [9] | [10] | [11] | [13] | [14]
active: [3] 40.3 µM and 31.9 µM | [4] 31.7 µM | [5] 10.8 µM and 227 nM | [8] 14.4 µM | [9] 8.18 µM | [11] 13.7 µM | [12] 21.1 µM and 11.5 µM | [13] 41.7 µM | [15] 22.4 µM and 8.54 µM

Cc1cc(C(C)(C)c2ccc(O)c(C)c2)ccc1O
inactive: [1] | [5] | [6] | [8] | [11] | [13] | [14]
active: [16] 30.3 µM | [2] 93.9 µM | [17] 39.5 µM | [3] 50.6 µM | [4] 18.1 µM | [18] 50 µM | [19] 1.7 µM | [7] 50 µM | [9] 30.3 µM | [10] 93.9 µM | [12] 41.3 µM | [15] 13.7 µM

O=C(NC(=O)c1c(F)cccc1F)Nc1cc(Cl)c(OC(F)(F)C(F)C(F)(F)F)cc1Cl (configuration not stated)
not listed: [5]
inactive: all other assays above

Cc1cccc(OP(=O)(Oc2cccc(C)c2)Oc2cccc(C)c2)c1
active: [15] 4.85 µM
not listed: [6] | [12] | [14] | [19]
inactive: all other assays above

Cc1cc(-c2cc(C)c(N)c(C)c2)cc(C)c1N
not listed: [19]
inactive: all other assays above

Clc1cc(C(Cl)(Cl)Cl)cnc1Cl
active: [16] 9 µM | [3] 9.1 µM | [18] 8.8 µM | [9] 17.5 µM
not listed: [4] | [12] | [17] | [19]
inactive: all other assays above

O=S1(=O)OC(c2cc(Br)c(O)c(Br)c2)(c2cc(Br)c(O)c(Br)c2)c2ccccc21
active: [19] 24.5 µM | [5] 57.4 µM | [6] 93 µM | [12] 121 µM
not listed: [16]
inactive: all other assays above

C#CCO
not listed: [14] | [17]
inactive: all other assays above

CC(c1ccccc1)(c1ccc(O)cc1)c1ccc(O)cc1
active: [17] 17.7 µM | [3] 16.3 µM | [18] 17.8 µM | [19] 2.92 µM | [9] 13.2 µM | [12] 16.9 µM | [15] 1.8 µM
not listed: [4] | [13]
inactive: all other assays above

CNC(=O)N(C)c1nc2ccccc2s1
active: [19] 27.5 µM
not listed: [12]
inactive: all other assays above

O=c1[nH]c(=O)n(Cl)c(=O)n1Cl
not listed: [4] | [5] | [6] | [12] | [15] | [19]
inactive: all other assays above

O=S(=O)(Oc1ccc(Cl)cc1)c1ccc(Cl)cc1
active: [3] 53.3 µM | [4] 10.8 µM | [19] 5.87 µM | [15] 10.4 µM
not listed: [14] | [16]
inactive: all other assays above

CC(C)(COCC1CO1)COCC1CO1 (configuration not stated)
active: [3] 100 µM | [19] 27.3 µM | [15] 38.7 µM
not listed: [13] | [14] | [17]
inactive: all other assays above

N#Cc1ccc(Cl)cc1
not listed: [16] | [17] | [19]
inactive: all other assays above
